Laboratory results published in PubChem BioAssay (NCATS).
Results filed as inconclusive are left out. The source holds several records for some structures; these can differ, active in one and inactive in another. Activity calls are given as the source filed them. The call rests on the fitted dose curve; in most records, active means well fitted curve in the direction sought with a large enough effect; inconclusive means small, poorly fitted or top-dose-only effect, or another doubt; inactive means no such curve, though single readings can be large; an effect the other way counts as inactive or inconclusive.

Tests used:
[1] = test system: Zika virus NS2B-NS3 protease (linked construct); test: Primary screen NINDS Rhodamine qHTS for Zika virus inhibitors (AID 1347160); further: nearly all actives have a fitted effect of over 55% in size
How it was run: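 Rhodamine110-peptide cleavage (1.5 µM substrate) by 25 nM linked NS2B-NS3 enzyme at pH 8.0 (Tris, Tween 20), after 15 min RT preincubation with compounds; 15-min fluorescence change normalized to controls and Hill-fitted.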

[2] = target: Calcium and integrin-binding protein 1 (Homo sapiens) (UniProt Q99828); test: Primary qHTS for Identification of Calcium Integrin Binding Protein 1 (CIB1) Competitor (AID 1508620);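 further: GST tagged CIB1 binding a fluorescein labelled alphaIIb integrin peptide tracer; top concentration of the series differs between compounds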
How it was run: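 Fluorescence polarization competition: CIB1-GST (1 uM final) preincubated with compound 15 min at room temperature, then FITC-labeled alphaIIb peptide (100 nM final) added for another 15 min. Polarization read at Ex 480/Em 540.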

[3] = Primary qHTS for inhibitors of nuclear receptor binding SET domain protein 2 (NSD2) in an isogenic RCH-ACV NSD2 p.E1099K mutant (9B) (AID 1645876); further: nearly all actives have a fitted effect of over 70% in size; further: potency means the concentration at half of the fitted maximal effect
[4] = Primary qHTS for inhibitors of nuclear receptor binding SET domain protein 2 (NSD2) in an RCH-ACV wild type WT cells (2C) (AID 1645877); further: nearly all actives have a fitted effect of over 70% in size; further: potency means the concentration at half of the fitted maximal effect
[5] = target: Glutathione peroxidase 1 (Homo sapiens) (UniProt P07203); test: Primary qHTS Assay for Inhibitors of Recombinant Selenoprotein Glutathione Peroxidase 1 (GPX1) (AID 1845191); further: nearly all actives have a fitted effect of over 65% in size
How it was run: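 GPX1 10 nM, GR 100 nM, GSH 1 mM, NADPH 0.5 mM, CHP 0.5 mM (final). 30-min cpd preincubation, RT. Ex340/Em450 read t=0, t=15 min.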

[6] = target: Luciferin 4-monooxygenase (Photinus pyralis) (UniProt P08659); test: Primary firefly luciferase (FLuc) qHTS assay for identification of artifact compounds. (AID 1845220); further: nearly all actives have a fitted effect of over 60% in size; further: potency means the concentration at half of the fitted maximal effect
How it was run: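 Reaction readout was CCD-imaged luminescence, taken 5 min after adding 10 nM purified firefly enzyme to compound-treated wells holding 10 uM luciferin and ATP in pH 7.6 buffer.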

[7] = test system: Nanoluciferase (engineered Oplophorus gracilirostris luciferase); test: Primary Nanoluciferase (NLuc) qHTS assay for identification of artifact compounds. (AID 1845222);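 further: NLuc secreted into diluted conditioned medium of S16 cells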
How it was run: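 Concentration-response data were obtained by luminescence after 5 min with Nano-Glo substrate at 1:100. The enzyme was diluted S16 NLuc-expressing cell medium, preincubated with compound for 15 min at RT. Curves were fitted with a 4-parameter Hill model.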

[8] = Primary redox qHTS assay for identification of artifact compounds. (AID 1845223)
How it was run: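 Redox-cycling detection via DTT (250 uM final) oxidation coupled to Amplex Red (25 uM)/HRP (250 mU/mL) in HBSS. 15 min preincubation plus 30 min after DTT, room temperature. Ex/Em 525/598 nm; 4-parameter Hill fit against DMSO and 10 uM DA3003.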

[9] = test system: C33A; test: Primary qHTS to identify gynecologic anti-cancer compounds using libraries of approved drugs and bioactive compounds (AID 1345084); details: Gynecologic cancer cell panel viability, ATPlite luminescence, 48 h; series mostly up to 57.5 µM; further: nearly all actives have a fitted effect of over 55% in size
How it was run: (§1)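 ATP-based viability (ATPlite), 1,000 cells/well, 16 h pre-incubation, 48 h compound at 37 C, 5% CO2, 15 min RT before read.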

[10] = test system: CASKI; test: as above; details: Gynecologic cancer cell panel viability, ATPlite luminescence, 48 h; series mostly up to 57.5 µM
How it was run: as §1

[11] = test system: JEG-3; test: as above; details: Gynecologic cancer cell panel viability, ATPlite luminescence, 48 h; series mostly up to 57.5 µM
How it was run: as §1

[12] = test system: OV90; test: as above; details: Gynecologic cancer cell panel viability, ATPlite luminescence, 48 h; series mostly up to 57.5 µM
How it was run: as §1

[13] = test system: Tov112D; test: as above; details: Gynecologic cancer cell panel viability, ATPlite luminescence, 48 h; series mostly up to 57.5 µM
How it was run: as §1

[14] = target: Phospholipid hydroperoxide glutathione peroxidase GPX4 (Homo sapiens) (UniProt P36969); test: Primary qHTS Assay for Inhibitors of Recombinant Selenoprotein Glutathione Peroxidase 4 (GPX4) (AID 1845192); details: outcome: dose series up to 50 µM unless noted; further: nearly all actives have a fitted effect of over 65% in size
How it was run: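 qHTS, GR-coupled: GPX4 200 nM + cpd 30 min RT → GSH 1 mM, NADPH 0.5 mM, GR 100 nM → CHP 0.5 mM start; fluor 340/450 at t0 and t15 min; no-enzyme wells as control.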

[15] = Primary fluorescence-based thiol-reactive (MSTI) qHTS assay for identification of artifact compounds. (AID 1845221); further: nearly all actives have a fitted effect of over 65% in size; further: potency means the concentration at half of the fitted maximal effect
How it was run: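 A multi-concentration qHTS design tested compounds against 4 uM MSTI, pH 7.4 phosphate-buffered saline. Plates were protected from light for 1 h at room temperature before imaging fluorescence.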

[16] = test system: Es-2; test: Primary qHTS to identify gynecologic anti-cancer compounds using libraries of approved drugs and bioactive compounds (AID 1345084); details: Gynecologic cancer cell panel viability, ATPlite luminescence, 48 h; series mostly up to 57.5 µM; further: nearly all actives have a fitted effect of over 55% in size
How it was run: as §1

[17] = test system: HeLa; test: as above; details: Gynecologic cancer cell panel viability, ATPlite luminescence, 48 h; series mostly up to 57.5 µM
How it was run: as §1

[18] = test system: Hek293T; test: as above; details: Gynecologic cancer cell panel viability, ATPlite luminescence, 48 h, control line for the selectivity index; series mostly up to 57.5 µM
How it was run: as §1

[19] = test system: PA-1; test: as above; details: Gynecologic cancer cell panel viability, ATPlite luminescence, 48 h; series mostly up to 57.5 µM
How it was run: as §1

[20] = test system: Tov-21-G; test: as above; details: Gynecologic cancer cell panel viability, ATPlite luminescence, 48 h; series mostly up to 57.5 µM
How it was run: as §1

Measured: Potency

Phospholipid hydroperoxide glutathione peroxidase GPX4 (Homo sapiens), sequence (P36969 whole entry, looked up): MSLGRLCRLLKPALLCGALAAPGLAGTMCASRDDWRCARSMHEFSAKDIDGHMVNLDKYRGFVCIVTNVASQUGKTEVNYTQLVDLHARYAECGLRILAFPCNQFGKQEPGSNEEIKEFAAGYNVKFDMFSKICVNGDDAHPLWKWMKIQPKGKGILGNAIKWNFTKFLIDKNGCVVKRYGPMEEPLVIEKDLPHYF
Glutathione peroxidase 1 (Homo sapiens), sequence (P07203 whole entry, looked up): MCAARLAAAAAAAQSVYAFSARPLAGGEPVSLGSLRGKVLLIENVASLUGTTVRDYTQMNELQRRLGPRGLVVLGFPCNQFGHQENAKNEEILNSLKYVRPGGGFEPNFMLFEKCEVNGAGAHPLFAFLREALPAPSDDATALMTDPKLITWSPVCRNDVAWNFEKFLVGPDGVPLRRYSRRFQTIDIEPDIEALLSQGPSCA
Calcium and integrin-binding protein 1 (Homo sapiens), sequence (Q99828 whole entry, looked up): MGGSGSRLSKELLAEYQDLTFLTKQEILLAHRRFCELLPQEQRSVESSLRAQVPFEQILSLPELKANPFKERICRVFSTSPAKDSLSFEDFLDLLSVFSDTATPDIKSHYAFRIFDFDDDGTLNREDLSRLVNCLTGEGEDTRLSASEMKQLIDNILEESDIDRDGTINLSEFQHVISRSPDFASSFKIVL

Nc1ncnc2c1ncn2[C@@H]1O[C@H](CO)C[C@H]1O
10.3 µM (active) and inactive: [3]
active: [4] 5.78 µM
not listed: [14] | [15] | [16] | [17] | [18] | [19] | [20]
inactive: all other assays above

C=C1CC[C@@H]2[C@](C)(CO)[C@H](O)CC[C@@]2(C)[C@@H]1C/C=C1/C(=O)OC[C@@H]1O
inactive: [1] | [2] | [14] | [6] | [15] | [7] | [16] | [17] | [11] | [12]

CN1CCN(C(=O)c2ccc(Nc3nccc(-c4cccs4)n3)cc2Cl)CC1
active: [3] 7.28 µM | [4] 6.49 µM
not listed: [11] | [13] | [14] | [20]
inactive: all other assays above

COc1cc(N2CCOCC2)ccc1Nc1ncc(F)c(Nc2ccccc2NS(C)(=O)=O)n1
inactive: [2] | [5] | [14] | [6] | [8] | [16]
active: [3] 8.17 µM | [4] 8.17 µM | [15] 2.38 µM

Nc1nc(NCC2CCC(CNS(=O)(=O)c3cccc4ccccc34)CC2)nc2ccccc12 (centres undefined)
active: [3] 4.09 µM | [4] 2.58 µM
not listed: [7] | [8] | [12] | [13] | [14]
inactive: all other assays above

OCC(Cc1ccccc1)Nc1nc(Oc2ccc3c(c2)CCC3)nc2c1ncn2Cc1ccc(-c2ccccc2)cc1 (centres undefined)
active: [3] 16.3 µM
not listed: [4] | [5] | [6] | [11] | [15] | [16] | [19]
inactive: all other assays above

CC(=O)c1c(OCCN2CCCCC2)c(OCCC(C)c2ccc(F)cc2)c2oc(C)nc2c1C (centres undefined)
not listed: [3] | [4] | [7] | [18] | [19]
inactive: all other assays above

Cc1cc2nc(NCCCO)n(CC(=O)c3cc(C(C)(C)C)c(O)c(C(C)(C)C)c3)c2cc1C
active: [3] 8.17 µM
not listed: [4] | [8] | [9] | [15]
inactive: all other assays above

CNCc1ccc(C)c(NC(=O)c2ccc(Nc3nc(-c4ccccc4)c4ccccc4n3)cc2)c1
active: [3] 7.42 µM | [4] 7.42 µM
not listed: [19]
inactive: all other assays above

N#C[C@@H]1C[C@@H]2C[C@@H]2N1C(=O)[C@@H](N)C12CC3CC(CC(O)(C3)C1)C2
not listed: [6]
inactive: all other assays above

Nc1ccc(N)c([N+](=O)[O-])c1
inactive: [9] | [10] | [16] | [17] | [18] | [11] | [19] | [20] | [13]

CCCCOc1ccc(-c2cncc(C(=O)NCc3cccnc3N3CCOCC3)c2)cc1Cl
inactive: all assays above

c1ccc(-c2cnc(Nc3ccc(OCCN4CCCC4)cc3)s2)cc1
active: [3] 9.16 µM | [4] 9.16 µM | [6] 23.9 µM
not listed: [12] | [15] | [19] | [20]
inactive: all other assays above

C=CC(=O)N1CCN(C(=O)c2cc(-c3cc(Cl)ccc3Cl)c(Cl)cc2OC)CC1
active: [3] 11.5 µM | [4] 8.17 µM
not listed: [9] | [13] | [16] | [17] | [18] | [20]
inactive: all other assays above
